G9a inh – qHTS Assay for Inhibitors of Histone Lysine Methyltransferase G9a; Histone-lysine N-methyltransferase EHMT2 (Homo sapiens), Q96KQ7; 8.8% of 350,000 active; Potency, µM (doses to about 102 µM), inactives show at the highest dose activity, negative = inhibition, most hits filed as inhibitors; AID 504332, 2011; G9a H3K9 monomethylation, AlphaScreen, 2 h; further: on the % scale 0 is the no-effect control and ±100 the full control effect; nearly all actives have a fitted effect of over 75% in size
Target sequence (Q96KQ7 913-1193 limits assumed): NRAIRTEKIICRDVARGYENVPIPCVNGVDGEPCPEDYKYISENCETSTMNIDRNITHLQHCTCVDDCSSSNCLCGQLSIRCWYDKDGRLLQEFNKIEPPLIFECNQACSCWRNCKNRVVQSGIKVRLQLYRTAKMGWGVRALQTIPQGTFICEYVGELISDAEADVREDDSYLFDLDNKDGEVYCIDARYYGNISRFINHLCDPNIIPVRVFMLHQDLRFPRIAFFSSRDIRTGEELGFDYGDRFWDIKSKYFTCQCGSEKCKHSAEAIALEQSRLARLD
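G9a (20 nM) was preincubated 15 min with compound, then reacted 2 h at room temperature with 500 nM biotin-H3K9 peptide and 20 µM SAM. Monomethyl-H3K9 detected by AlphaScreen using anti-H3K9me1 antibody.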
HP1b binding inh – HTS for Inhibitors of HP1-beta Chromodomain Interactions with Methylated Histone Tails. AlphaScreen HP1-beta / biotin-H3K9me3 peptide binding. Chromobox protein homolog 1 (Homo sapiens), P83916. Potency, µM (titrated, usually from 114 µM), without a hit: top-dose activity change, negative = inhibition, actives largely listed as inhibitors. 0.56% of 390,000 active; further: nearly all actives have a fitted effect of over 70% in size
Target sequence (P83916 whole entry, looked up): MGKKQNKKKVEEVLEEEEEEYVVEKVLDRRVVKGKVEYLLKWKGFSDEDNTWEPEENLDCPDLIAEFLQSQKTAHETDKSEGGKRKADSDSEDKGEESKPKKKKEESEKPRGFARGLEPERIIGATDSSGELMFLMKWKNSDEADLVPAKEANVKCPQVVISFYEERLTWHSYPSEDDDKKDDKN
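AlphaScreen: HP1-beta (50 nM) preformed 30 min with biotin-H3(1-18)K9me3 peptide (50 nM) in PBS pH 7.4, 0.01% Tween-20. Compound added for 30 min at RT, then streptavidin donor/nickel chelate acceptor beads (10 ug/mL) for 30 min.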
JMJD2A Tudor – qHTS Assay for Inhibitors of JMJD2A-Tudor Domain. AlphaScreen JMJD2A-Tudor / H3K4me3 peptide binding. Potency, µM (highest dose often 114 µM), for the others: at the top dose activity change, negative = inhibition, actives largely listed as inhibitors. 4.4% of 390,000 active; further: on the % scale 0 is the no-effect control and ±100 the full control effect; nearly all actives have a fitted effect of over 50% in size
Sfp inh – qHTS Assay for Inhibitors of Bacillus subtilis Sfp phosphopantetheinyl transferase (PPTase). 4'-phosphopantetheinyl transferase ffp (Bacillus subtilis), Q9F4F7. Biochemical Sfp PPTase activity, qHTS. Potency, µM, without a hit: largest response in the series, negative = inhibition, hits mostly inhibitors. 3.5% of 310,000 active. AID 1490, 2009;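 further: the enzyme is Sfp with the accession as filed and its product quenches rhodamine fluorescence; 0% = enzyme reaction without inhibitor and -100% = no enzyme wells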
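With Hepes-Na pH 7.6 buffer containing 10 mM MgCl2, Sfp (15 nM) modified BHQ-2-YbbR (12.5 uM) using rhodamine-CoA (5 uM). Two reads 30 minutes apart at 525/598 nm yielded each well's rate.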
BAZ2B inh – qHTS Assay for Inhibitors of BAZ2B | Potency, µM (doses to about 114 µM), inactives show top-dose activity change, negative = inhibition, hits mostly inhibitors | Bromodomain adjacent to zinc finger domain protein 2B (Homo sapiens), Q9UIF8 | AlphaScreen BAZ2B-H3K14Ac peptide displacement | 4.4% of 360,000 active; further: on the % scale 0 is the no-effect control and ±100 the full control effect; nearly all actives have a fitted effect of over 60% in size
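AlphaScreen displacement of biotin-H3(5-23)K14Ac peptide (50 nM final) from BAZ2B (50 nM final) in PBS pH 7.4, 0.01% Tween-20; complex preformed 30 min RT, then compounds (top 110 uM) 30 min RT, beads 20 min dark.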
* marks the source's active call; other numbers are inactive results; u = inconclusive; x = no result given; [ ] = another dose, or the depositor's remark. Shown are actives, neighbours in structure and some others; about 12% of the full set was active somewhere. The call rests on the fitted dose curve; in most records, active means well fitted curve in the direction sought with a large enough effect; inconclusive means small, poorly fitted or top-dose-only effect, or another doubt; inactive means no such curve, though single readings can be large; an effect the other way counts as inactive or inconclusive. Potency means the concentration at half of the fitted maximal effect.

SMILES	G9a inh	HP1b binding inh	JMJD2A Tudor	Sfp inh	BAZ2B inh
Oc1ccc(/C=N/N2CCN(Cc3ccccc3)CC2)cc1	-3.1%[0.501 µM]	1.8%	-26.2%	10.6%	-10.8%
COCCn1c(C23CC4CC(CC(C4)C2)C3)n[nH]c1=S	u	27.9%	7.08µM*	31.6µM*	-4.8%
CCO/C=C1\SC(=S)N(c2ccc(Cl)cc2)C1=O	u	-14.9%	-29.0%	u	-36.0%
CCc1ccc2c(c1)-c1ccccc1S(=O)(=O)N2CC(=O)N1CCC(C)CC1	-25.5%[59 µM]	13.5%	-20.9%	x	-14.6%
CCC1S/C(=C(\C#N)C(=O)NCc2ccco2)N(c2ccc(Br)cc2)C1=O (stereo not given)	u	3.0%	-14.9%	-3.3%	u
O=C(CN1CCCN(S(=O)(=O)c2ccc(F)cc2)CC1)Nc1cccc(F)c1	31.6µM*	41.9%	-13.1%	-11.2%	0.1%
CC(C)(C)NC(=O)C(=O)NNC(=O)c1ccccc1Br	22.4µM*	23.9%	-19.6%	-3.4%	u
CC1CCC(C(=O)O)NC1c1cccc(N2CCCC2=O)c1 (stereo not given)	x	x	x	-3.7%	x
Cc1ccc2c(=O)cc(C(=O)Nc3c(C(=O)c4ccc(F)cc4)oc4ccccc34)oc2c1C	-27.4%[59 µM]	10.5%	-21.9%	x	-3.4%
CC(=O)n1cc(Nc2ccccc2C(=O)O)c2ccccc21	39.8µM*	14.5%	-20.0%	6.7%	5.5%
Cc1cc(C)cc(Oc2ccc(N)cc2)c1	-50.5%[59 µM]	-25.4%	u	3.8%	u
CCCCC/C=C\C/C=C\CCCCCCCC(N)=O	16.3%[59 µM]	x	x	6.6%	x
Cc1ccccc1-c1ccc2ncnc(N3CCNCC3)c2c1	2.6%[0.501 µM]	x	x	0.5%	x
COc1ccc(-c2nc(-c3ccccc3)c(Nc3ccc4ccccc4c3)o2)cc1	x	x	x	-4.3%	x
NC[C@@H]1O[C@@H](O[C@H]2[C@H](O)[C@@H](O[C@@H]3O[C@@H](CO)[C@H](O)[C@@H](N)[C@@H]3O)[C@H](N)C[C@@H]2N)[C@@H](O)[C@H](O)[C@H]1O	28.0%[59 µM]	x	x	2.0%	x
C/C=C/c1ccc(OCC(O)CN(C)Cc2ccc(SC)cc2)c(OC)c1 (stereo not given)	70.8µM*	u	3.98µM*	-20.5%	50.1µM*
CCC(=O)NC(=S)Nc1cccc(NC(=O)c2ccco2)c1	x	-3.5%	-24.8%[57.1 µM]	-17.5%	-12.4%
Cc1cc(C)nc(-n2nc(C)c3c2NC(=O)CC3c2cccc(O)c2)n1 (stereo not given)	-3.2%[59 µM]	48.2%	-2.0%	x	-11.3%
CCOc1ccc(S(=O)(=O)N(CC(=O)Nc2ccc3c(c2)OCO3)c2ccccc2)cc1	4.3%[59 µM]	25.4%	3.5%	x	1.0%
CCOc1ccccc1NC(=O)CSc1ccc(-c2ccco2)nn1	25.1µM*	6.2%	-31.9%	50.1µM*	u
O=C1C=CC(=O)N1c1ccccc1N1C(=O)C=CC1=O	x	2.82µM*	2.82µM*	x	x
CCOc1cc(C2c3c(-c4ccccc4O)n[nH]c3C(=O)N2CCc2ccccc2)ccc1O (stereo not given)	-0.4%[59 µM]	34.4%	-19.1%	x	u
Cc1cn[nH]c1	18.9µM*	5.2%	u	10.8%	5.2%
Oc1c(C(Nc2ccccn2)c2ccccn2)ccc2cccnc12 (stereo not given)	31.6µM*	29.2%	-22.1%[11.4 µM]	11.4%	-113.4%
CC(=O)N(c1ccc2oc(=O)sc2c1)S(=O)(=O)c1cccs1	u	27.8%	u	11.2µM*	-9.1%
SMILES	G9a inh	HP1b binding inh	JMJD2A Tudor	Sfp inh	BAZ2B inh
O=C(CSc1nnc(COc2ccccc2)o1)NCCc1ccccc1	-4.0%[59 µM]	u	3.16µM*	21.3%	6.2%
COc1ccc(C)cc1S(=O)(=O)N(CC(=O)NC1CCCC1)c1ccc(F)cc1	50.1%	24.8%	-4.4%	9.8%	-0.1%
Cc1ccc2cc(C(c3nnnn3C3CCCC3)N(Cc3ccco3)Cc3cccs3)c(=O)[nH]c2c1 (stereo not given)	28.2µM*	9.6%	-7.1%	-11.3%	-6.1%
CC(C)N(C(=O)[C@H]1C[C@H](CC(=O)NCCN2CCOCC2)C(=O)N2CCc3c([nH]c4cc(CCC(=O)N(C)C)ccc34)[C@]12C)C(C)C	x	-2.1%	-5.5%	x	x
COCCCn1c(Cc2csc(Nc3ccc(F)cc3)n2)nnc1SCC(N)=O	u	31.4%	u	50.1µM*	u
Cc1cccc(N2CCN(S(=O)(=O)c3ccc4oc(=O)c5ncn(C)c5c4c3)CC2)c1C	8.5%[59 µM]	21.3%	-7.9%	x	-13.5%
COc1ccc(C(=C2C(=O)Nc3ccccc32)c2ccc(OC)cc2)cc1	x	x	x	-8.9%	x
CSc1nnc(N2C(=O)C(O)=C(C(=O)c3ccc(C)o3)C2c2ccc(C)cc2)s1 (stereo not given)	-3.5%[0.501 µM]	1.8%	-14.4%	15.8µM*	u
COc1ccc(-c2noc3c2-c2nc(-c4c(F)cccc4F)sc2CC3)cc1	31.6µM*	15.4%	-16.8%	-16.3%	-23.1%
CCOc1ccc2[nH]c(=O)c(C(c3nnnn3C3CCCCC3)N3CCN(C)CC3)cc2c1 (stereo not given)	u	31.0%	-8.1%	2.4%	2.5%
O=C1NCCNC(=O)c2ccccc2OCCOc2ccccc21	-6.8%[59 µM]	29.0%	-7.5%	17.8%	-0.6%
COc1ccc(CCN(C)C(=O)c2c(C)nn(-c3ccccc3)c2C)cc1OC	-9.6%	16.0%	-17.4%	15.8%	-6.7%
Cc1ccc(S(=O)(=O)N2CCN(c3nc(-c4cncs4)nc4ccccc34)CC2)cc1	x	40.4%	2.7%	x	x
CC(=O)Nc1cccc(NC(=S)Nc2cccc(Cl)c2Cl)c1	x	-6.9%	-17.7%	31.6µM*	-12.9%
CCCCCCN(C(=O)CCCCCN1C(=O)NC(c2ccc3ccccc3c2)C(C(=O)OCc2ccccc2)=C1C)C(C(=O)NCCCC)c1ccc(OCC(=O)OC)c(C(=O)OC)c1 (stereo not given)	x	x	x	16.4%	x
COc1ccc2c(c1)sc1nc(-c3ccccc3)cn12	6.1%[12.7 µM]	35.8%	-4.8%	50.1µM*	-10.7%
CCCN(CCC)C(=O)C1CCN(c2cc(C)nc3c(-c4ccc(Cl)cc4)c(C)nn23)CC1	24.4%[59 µM]	94.5%	31.0%	x	14.3%
COc1ccc(Cl)cc1NC(=O)CN1c2ccccc2S(=O)(=O)c2ccccc21	-13.6%[59 µM]	23.3%	-24.0%	x	-18.1%
COc1cc2c(cc1OC)CN(C(=O)CSc1nnc3scc(-c4ccccc4)n13)CC2	14.1µM*	50.8%	-16.2%	70.8µM*	-24.4%
O=[N+]([O-])c1cc(-c2nc(-c3ccccc3)no2)ccc1NC1CCCC1	-11.3%[59 µM]	23.0%	-19.9%	x	u
CNC(=O)c1cc(Cl)c(OC)c(OC)c1	7.94µM*	u	-34.9%	44.7µM*	-0.9%
COc1ccc2c(ccc[n+]2CC(=O)c2ccccc2)c1	-4.6%	41.0%	8.3%	14.0%	-26.3%
